# Screens: PubChem, National Center for Advancing Translational Sciences (NCATS)
# Hits are enriched below; roughly 19% of the tested compounds scored in any of these assays.
# IL-1B inflam inh – qHTS for Inhibitors of Inflammasome Signaling: IL-1-beta AlphaLISA Primary Screen | 360,000 compounds, 4.7% hits | THP-1 LPS/ATP IL-1B secretion, AlphaLISA, 16 h; hits give low values | activity change, % at 57.5 µM | AID 743279, 2014; in the data active = activity change below about -50%; inconclusive = mostly about -30% to -49%
#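 Secreted IL-1B measured by AlphaLISA bead assay after 16 h compound exposure of THP-1 cells; compounds (final up to 57.5 uM) added 1 h before LPS (250 ng/mL) and ATP (1.25 mM) stimulation; lower signal means less secretion.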
# TDP1 cell CPT – qHTS for Inhibitors of human tyrosyl-DNA phosphodiesterase 1 (TDP1): qHTS in cells in presence of CPT; chicken DT40 Tdp1-/-;hTDP1 cells + 20 nM CPT, ATP luminescence, 48 h; 420,000 compounds, 12% hits; Potency, µM (titrated, usually from 46.2 µM), inactives show top-dose activity change, negative = growth inhibition, hits mostly inhibitors; also: potency is read from the fitted curve at half-maximal effect; nearly all actives have a fitted effect of over 55% in size
#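 Cell growth measured by CellTiter-Glo luminescence after a minimum 48 h, 37 C compound exposure with 20 nM CPT in Tdp1-knockout DT40 cells stably expressing hTDP1, seeded 400/well; qHTS titration format.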
# TDP1 cell noCPT – qHTS for Inhibitors of human tyrosyl-DNA phosphodiesterase 1 (TDP1): qHTS in cells in absence of CPT; DT40 Tdp1-/- hTDP1 cells, no CPT, ATP luminescence, 48 h; Potency, µM (top dose mostly 46.2 µM), for the others: at the highest dose activity change, negative = growth inhibition, hits mostly inhibitors; 420,000 compounds, 15% hits; AID 686978, 2013; also: potency is read from the fitted curve at half-maximal effect; nearly all actives have a fitted effect of over 55% in size
#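 Chicken DT40 Tdp1-/- cells stably complemented with human TDP1 were seeded at 400 cells/well with DMSO in place of 20 nM camptothecin. After compound pinning, cells grew at least 48 hr at 37 °C; viability read by CellTiter-Glo luminescence.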
# TDP1 inh – qHTS Assay for Inhibitors of Tyrosyl-DNA Phosphodiesterase (TDP1); Potency, µM (titrated, usually from 130 µM), for inactives: top-dose activity change, negative = inhibition, hits mostly inhibitors; 350,000 compounds, 0.28% hits; recombinant TDP1, AlphaScreen DNA substrate cleavage; Tyrosyl-DNA phosphodiesterase 1 (Homo sapiens), Q9NUW8; also: potency is read from the fitted curve at half-maximal effect; nearly all actives have a fitted effect of over 40% in size
# Target sequence (Q9NUW8 whole entry, looked up): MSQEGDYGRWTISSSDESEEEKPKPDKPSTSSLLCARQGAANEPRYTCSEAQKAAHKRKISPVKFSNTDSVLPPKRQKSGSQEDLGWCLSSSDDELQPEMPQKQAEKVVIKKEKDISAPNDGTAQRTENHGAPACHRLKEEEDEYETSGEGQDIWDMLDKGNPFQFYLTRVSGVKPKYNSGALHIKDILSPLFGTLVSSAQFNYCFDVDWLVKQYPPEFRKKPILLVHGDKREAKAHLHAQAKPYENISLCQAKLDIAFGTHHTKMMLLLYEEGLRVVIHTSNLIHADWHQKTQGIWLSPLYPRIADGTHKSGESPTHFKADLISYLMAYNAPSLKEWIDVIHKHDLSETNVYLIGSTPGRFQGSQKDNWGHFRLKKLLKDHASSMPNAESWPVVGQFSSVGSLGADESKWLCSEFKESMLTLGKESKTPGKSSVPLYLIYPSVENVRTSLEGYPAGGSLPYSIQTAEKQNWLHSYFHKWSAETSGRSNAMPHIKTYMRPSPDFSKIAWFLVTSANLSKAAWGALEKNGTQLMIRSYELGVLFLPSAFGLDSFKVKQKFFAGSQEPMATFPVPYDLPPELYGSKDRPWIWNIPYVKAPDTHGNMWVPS
#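 Here, a 5' biotin and 3' phosphotyrosine-FITC DNA oligonucleotide reports Tdp1 activity: intact substrate bridges AlphaScreen beads, while cleavage leaves a 3' phosphate and drops signal. All incubations at room temperature.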
# Giardia killer – Small Molecules that selectively kill Giardia lamblia: qHTS; Giardia lamblia trophozoite viability; activity change, % at 7.66 µM, hits read low; 340,000 compounds, 0.15% hits; in the data active = activity change below about -80%; inconclusive = between about -30% and that limit;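 also: parasites exposed to compound for two days anaerobically before the ATP read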
#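 Viability, read as ATP luminescence: trophozoites at 100 cells/well, compound added, 48 hrs anaerobic at 37 deg C, then 15-30 min room-temperature development before reading.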
# ELG1 DNA repair – qHTS screen for small molecules that inhibit ELG1-dependent DNA repair in human embryonic kidney (HEK293T) cells expressing luciferase-tagged ELG1. HEK293T ELG1-luciferase reporter, luminescence, 16 h; DNA damage induced by 5-fluorouridine. Potency, µM (doses to about 46.1 µM), for inactives: at the highest dose activity change, negative = inhibition, most hits filed as inhibitors. 330,000 compounds, 2.3% hits; also: potency is read from the fitted curve at half-maximal effect; nearly all actives have a fitted effect of over 55% in size
#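 Step one: seed 2,000 cells per well. Step two: pin-transfer compound or DMSO alongside 5-fluorouridine. Step three: incubate 16 hr, 37 °C, 5% CO2. Step four: add ONE-Glo, wait 30 min, read luminescence.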
# * hit, by the source's call; ? = inconclusive; / = not tested or not shown; [ ] = dose if it differs, or a comment. Unless noted, calls follow the shape of the dose curve; as a rule, active = well fitted curve in the direction sought with a large enough effect; inconclusive = small, poorly fitted or top-dose-only effect, or another doubt; inactive = no such curve, though single readings can be large; an effect the other way counts as inactive or inconclusive. % is scaled to controls: 0 for no effect and ±100 for the full control effect.
SMILES,IL-1B inflam inh,TDP1 cell CPT,TDP1 cell noCPT,TDP1 inh,Giardia killer,ELG1 DNA repair
Cc1cc2c(nc1C)CCCN2C[C@@H](C)O/N=C1/[C@H]2CCn3c(=O)n(-c4ccccc4)c(=O)n3[C@H]2[C@H](O)[C@@H]2O[C@H]12,-54.3*,?,?,2.6%,1.2,-22.1%
COc1cc(NCCCCC(C)N)c2nccc(C)c2c1 (stereo not given),-11.8,5.8µM*,3.66µM*,/,/,/
Cc1ccc(NS(=O)(=O)c2cccc(C(=O)N3CCCCCC3)c2)cc1,-3.1,?,20.6µM*,-10.8%,3.5,-11.9%
COc1ccc(S(=O)(=O)N2CCCCC2c2cc(C(=O)Nc3ccc(OC)cc3C)no2)cc1 (stereo not given),9.1,16.4µM*,18.4µM*,/,/,/
C=CCNC(=O)C1CCN(S(=O)(=O)c2cccs2)CC1,14.1,-12.0%,0.6%,2.6%,12.7,3.8%
O=C(Nc1ccccc1)N1CCC2(CC1)CCN(S(=O)(=O)c1ccccc1)CC2,/,-0.4%,-12.3%,/,/,/
Cc1nc2ccn(Cc3ccco3)c(=O)c2cc1C(=O)NCc1ccccc1,/,-25.2%,-14.6%,8.4%,/,/
CCCC(=O)Nc1sc(C)c(C)c1C(=O)Nc1cccc(C)c1,-59.5*,-12.8%,-6.8%,1.0%,1.4,-9.2%
COC(=O)[C@H](NC(=O)c1cc([C@@H](NC(=O)OC(C)(C)C)C(C)C)sc1N)C(C)C,-8.1,?,?,/,/,/
CCN(Cc1ccccc1)C(=O)c1ccc(N(C)S(=O)(=O)c2ccc(C)cc2)cc1,-2.8,18.4µM*,14.6µM*,4.9%,-16.6,0.0%
COC(=O)COc1ccc(-c2nccc(-c3ccc(Br)cc3)n2)cc1,-2.9,20.6µM*,?,/,-0.6,-5.7%
CCOC(=O)c1cc(OC(=O)c2ccccc2C)n(-c2ccccc2)n1,/,/,/,-4.2%,/,/
CCOc1ccc(-c2cc(C(=O)Nc3ccc(C)c(NS(C)(=O)=O)c3)[nH]n2)c(C)c1,-1.9,18.4µM*,?,/,/,/
CCOc1ccc(NC(=O)CCCN2C(=S)NC(C)(C)CC2C)cc1 (stereo not given),4.0,4.3%,-0.6%,2.3%,-4.2,5.4%
COc1ccc(OC)c(NC(=O)c2cc3oc4ccccc4c3cc2O)c1,30.9,?,16.4µM*,-2.9%,5.8,-7.0%
Cc1c(C(=O)OCC(=O)Nc2ccc(C(=O)N(C)C)cc2)oc2ccccc12,71.1,2.9%,14.5%,0.8%,6.3,-3.1%
Cc1ccc(CNC(=O)C(Cc2ccccc2)NS(=O)(=O)c2ccc(Br)s2)cc1 (stereo not given),-75.0*,-3.0%,?,7.9%,9.7,?
CC(NC(=O)Cc1ccc(Br)cc1)c1ccccc1 (stereo not given),1.1,-9.0%,-22.0%,2.3%,-9.0,3.3%
COc1ccccc1N(C(=O)c1ccco1)C(C(=O)NC1CCCCC1)c1cc(OC)c(OC)c(OC)c1 (stereo not given),2.6,-4.5%,-29.8%,/,-2.5,-8.4%
CCCC(=O)NCCc1nc2ccccc2n1Cc1c(F)cccc1Cl,/,20.6µM*,14.6µM*,5.9%,/,/
N#C/C(=C/c1ccc(N2CCCCC2)o1)c1cccc(F)c1,-27.7,10.3µM*,14.6µM*,7.9%,-17.5,?
CCc1ccc(N2C(=O)C(Cl)=C(Nc3ccc(C(=O)N4CCCC4)cc3)C2=O)cc1,-92.3*,-27.6%,-6.0%,4.3%,-19.9,-3.3%
CC(Sc1ccc(Cl)cc1)C(=O)NCc1ccc2c(c1)OCO2 (stereo not given),-2.8,-24.2%,-21.0%,4.7%,11.9,-8.4%
CO/N=C(\C(=O)N[C@@H]1C(=O)N2C(C(=O)OCOC(=O)C(C)(C)C)=C(/C=C\c3scnc3C)CS[C@H]12)c1csc(N)n1,/,-8.2%,-17.2%,/,/,/
O=[N+]([O-])c1ccccc1/C=N\Nc1nccs1,-2.0,15.2%,29.3%,/,-2.3,16.3%
SMILES,IL-1B inflam inh,TDP1 cell CPT,TDP1 cell noCPT,TDP1 inh,Giardia killer,ELG1 DNA repair
CN1CC(=O)N(CC(=O)Nc2ccc(OC(F)(F)F)cc2)c2ccccc2C1=O,/,-0.4%,-20.7%,0.5%,/,/
CC(=O)N1/C(=C/c2ccc(N(C)C)cc2)C(=O)c2ccccc21,-95.0*,0.517µM*,0.461µM*,11.1%,-16.5,?
COc1ccc(CCNC(=O)c2c(O)nc3cc(C)ccn3c2=O)cc1OC,/,-7.2%,-30.0%,-3.9%,/,/
Oc1cccc(C(Nc2ccccn2)c2ccc3cccnc3c2O)c1Cl (stereo not given),/,0.651µM*,3.26µM*,11.6%,/,/
CN(C)/C=C(/C(=O)c1ccccc1)n1cncn1,23.2,4.5%,-4.1%,0.0%,7.0,2.5%
Cc1cccc(N/C=C/c2onc(C)c2[N+](=O)[O-])c1,2.9,?,9.2µM*,4.1%,-10.0,/
COc1ccc(-c2cn(-c3ccc(C)c(C)c3)c(=S)[nH]2)cc1OC,-16.3,-23.2%,16.4µM*,/,-21.3,0.1%
O=C(N/N=C/c1cc(Cl)ccc1O)c1ccccc1Br,297.5,6.51µM*,6.51µM*,2.7%,13.3,?
Cc1ccc(N(C)S(=O)(=O)c2ccc3[nH]c(=O)ccc3c2)cc1,/,-12.8%,?,0.0%,/,/
CCOc1ccc(-c2csc(NC(=O)c3ccc(S(=O)(=O)N4CCc5ccccc5C4)cc3)n2)cc1,40.4,-14.8%,-10.6%,-1.8%,17.1,5.7%
O=C(Nc1cccc(OC(F)(F)F)c1)c1cccc2c(-c3cccnc3)coc12,-27.9,23.1µM*,20.6µM*,/,/,/
Cc1cccc(NC(=O)c2cc(C)nc3ccccc23)c1,-7.3,-5.4%,15.1%,/,-1.6,21.3%
CC(=O)Oc1cc2c(c(C)c1OC(C)=O)CC=C1[C@]3(C)CC[C@]4(C)CC[C@@](C)(C(=O)O)CC4[C@]3(C)CC[C@]12C (stereo not given in full),/,3.66µM*,4.61µM*,7.2%,/,/
COc1cccc(-c2coc3ccc(Br)cc3c2=O)c1,/,/,/,3.1%,/,/
CC(=O)Nc1ccc(Nc2nc3ccccc3n3cnnc23)cc1,-2.4,-8.1%,-6.1%,/,6.9,16.3%
COc1ccc(-c2nc3cnc(Nc4cccc(OC)c4)nc3n(C[C@H]3CCCO3)c2=O)cc1,/,?,-9.3%,/,/,/
COc1cc2c(cc1OC)C(C)N(C(=O)c1cc3c(s1)-c1ccccc1OC3)CC2 (stereo not given),-16.1,?,20.6µM*,2.6%,14.6,?
